Laboratory results: PubChem BioAssay (EPA / NIEHS)
Several values for one entry are separate records, joined by “and”; a condition that tells them apart may be missing. Equal values may be shown once. A structure can be active in one record and inactive in another. Activity calls are given as the source filed them. How the source made its calls: active means hit-call score of the fitted dose curve at least 0.9, where 1 is the maximum; inactive means score below 0.9.

Test: CCTE_Shafer_MEA_acute_burst_percentage_mean: CCTE's Neural Acute Assay for Percentage of Spikes in a Burst, Shafer Lab (AID 2284017);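 on AC50: curve fitted for loss of signal so potency reflects decreased burst percentage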
Procedure: CCTE_Shafer_MEA_acute assay is conducted using Axion Biosystems 48 well microelectrode array (MEA) plates and Maestro recording system. Each well of the MEA plate contains a grid of 16 microelectrodes embedded in the culture surface. Electrically active cells, such as neurons, can be cultured over the electrodes, and electrical activity in these cells can be recorded extracellularly. The spontaneous firing of neurons is captured from each electrode on a microsecond timescale providing both temporally and spatially precise data. […] The CCTE_Shafer_MEA_acute assay uses primary cultures of rat cortical neurons. As these cultures mature over time, neural networks develop functional activity and form cohesive networks in which electrical activity can be highly coordinated. Baseline 40-minute recordings are made on days post-plating 13 or 15, followed by a secondary 40-minute recording after chemical exposure.CCTE_Shafer_MEA_acute_burst_percentage_mean is a component of the CCTE_Shafer_MEA_acute assay. It measures the percentage of spikes (action potential firing) in a single-electrode burst (temporally-clustered groups of spikes) as the number of spikes in bursts divided by the total number of spikes during a recording in a microelectrode array (MEA) using Axion Biosystems Maestro 768 channel amplifier with the AxIS adaptive spike detector. The average of the burst percentages across electrodes is calculated to report a well-level value. The recordings before and after chemical treatment are used to calculate a percent change in the mean burst percentage in each well.Data from the assay component CCTE_Shafer_MEA_acute_burst_percentage_mean was analyzed into 1 assay endpoint. This assay endpoint, CCTE_Shafer_MEA_acute_burst_percentage_mean, was analyzed in the negative analysis fitting direction relative to DMSO as the negative control and baseline of activity. Using a type of functional reporter, gain or loss-of-signal activity can be used to understand electrical activity.
Spontaneous activity in the cortical cultures was recorded using an Axion Biosystems Maestro 768 channel amplifier and Axion Integrated Studios (AxIS) v1.8 (or later) software. The amplifier recorded from all channels simultaneously (gain = 1200 x; sampling rate = 12.5 kHz/channel): raw signals were filtered with a Butterworth band-pass filter (300-5000 Hz), which filters out slower local field potentials leaving only fast potentials, i.e., "spikes", arising from extracellular currents associated with action potentials (Pine 2006; Wheeler and Nam 2011). On-line spike detection of filtered signals was conducted with the AxIS adaptive spike detector, using a threshold of 8x the root mean squared (rms) noise on each channel. Any electrodes with rms noise levels greater than 5 uV were grounded (e.g., no data were recorded). Once grounded, an electrode was grounded for the duration of the experiment. All recordings were conducted at 37 C. Wells were deemed usable if on the day of the exposure >/= 10 electrodes were active (defined as >/= 5 spikes/min). On DIV 13 or 15, a minimum of three wells from one cortical culture preparation were treated with each compound (0.03-40 uM). Prior to recording baseline activity, each mwMEA plate was placed in the Maestro at 37 C and allowed to sit for 20 min while firing rates stabilized. Baseline activity (40 min) was recorded before the addition of each compound. An additional 40 min of spontaneous activity was recorded in the presence of each compound. Changes in network parameters relative to baseline were assessed following compound treatment.

| SMILES | AC50 | outcome |
| --- | --- | --- |
| C[Si](Cn1cncn1)(c1ccc(F)cc1)c1ccc(F)cc1 | 15.4 µM (active) | – |
| CN(C)[C@@H]1C(=O)C(C(N)=O)=C(O)[C@@]2(O)C(=O)C3=C(O)c4c(O)cccc4[C@@](C)(O)[C@H]3[C@H](O)[C@@H]12 | – | inactive |
| CN(C)NC(=O)CCC(=O)O | – | inactive |
| CC1=NNC(=O)N(/N=C/c2cccnc2)C1 | – | inactive |
| CC[C@H](C)[C@H]1O[C@]2(C=C[C@@H]1C)C[C@@H]1C[C@@H](C/C=C(\C)[C@@H](O[C@H]3C[C@H](OC)[C@@H](O[C@H]4C[C@H](OC)[C@@H](NC)[C@H](C)O4)[C@H](C)O3)[C@@H](C)/C=C/C=C3\CO[C@@H]4[C@H](O)C(C)=C[C@@H](C(=O)O1)[C@]34O)O2 | 26.6 nM (active) and 37.8 nM (active) | – |
| CC(C)[C@H](C(=O)O[C@H](C#N)c1cccc(Oc2ccccc2)c1)c1ccc(Cl)cc1 | 0.958 µM (active) | – |
| N#CSCSC#N | 27 µM (active) | – |
| CCOC(=O)CC(SP(=O)(OC)OC)C(=O)OCC (stereo not given) | – | inactive |
| CSC1=N[C@@](C)(c2ccccc2)C(=O)N1Nc1ccccc1 | 20 µM (active) and 24.4 µM (active) | – |
| COc1cc(OC)nc(Sc2cccc(Cl)c2C(=O)O)n1 | – | inactive |
| CCOP(=S)(Oc1cnc(C(C)(C)C)nc1)OC(C)C (stereo not given) | 35.6 µM (active) | – |
| Cc1ccn2nc(S(=O)(=O)Nc3c(F)cccc3F)nc2n1 | – | inactive |
| COP(=O)(OC)C(O)C(Cl)(Cl)Cl (stereo not given) | – | inactive |
| CCc1cccc(C)c1N(C(=O)CCl)C(C)COC (stereo not given) | 10.9 µM (active) | – |
| CN1COCN(Cc2cnc(Cl)s2)C1=N[N+](=O)[O-] | – | inactive |
| Nc1c(Cl)cc([N+](=O)[O-])cc1Cl | 20 µM (active) | – |
| C#CCC1=C(C)C(OC(=O)C2C(C=C(C)C)C2(C)C)CC1=O (stereo not given) | 12.7 µM (active) | – |

| SMILES | AC50 | outcome |
| --- | --- | --- |
| CCOP(=S)(OCC)SCCSCC | – | inactive |
| CCOP(=S)(OCC)Oc1ccc2c(C)c(Cl)c(=O)oc2c1 | 3.9 µM (active) | – |
| CC(COc1ccc(Oc2ccccc2)cc1)Oc1ccccn1 (stereo not given) | 10.3 µM (active) | – |
| CC(=NC#N)N(C)Cc1ccc(Cl)nc1 | – | inactive |
| FC(F)C(F)(F)OCC(Cn1cncn1)c1ccc(Cl)cc1Cl (stereo not given) | – | inactive |
| CC(C)=CC1C(C(=O)OCN2C(=O)C3=C(CCCC3)C2=O)C1(C)C (stereo not given) | 20 µM (active) | – |
| CON=C(C(=O)OC)c1ccccc1CON=C(C)c1cccc(C(F)(F)F)c1 | 1.12 µM (active) | – |
| C[N+]1(C)CCCCC1 | – | inactive |
| CCOP(=O)(NC(C)C)Oc1ccc(SC)c(C)c1 (stereo not given) | 30.2 µM (active) | – |
| CC(C)N(C(=O)SCC(Cl)=C(Cl)Cl)C(C)C | 20 µM (active) and 15 µM (active) | – |
| COP(=O)(NC(C)=O)SC (stereo not given) | 0.792 µM (active) | inactive |
| CCCOCC(=Nc1ccc(Cl)cc1C(F)(F)F)n1ccnc1 | 2.71 µM (active) | – |
| CNC(=O)ON=C(SC)C(=O)N(C)C | – | inactive |
| O=[N+]([O-])c1cc(C(F)(F)F)c(Cl)c([N+](=O)[O-])c1Nc1ncc(C(F)(F)F)cc1Cl | 0.678 µM (active) | – |
| CCc1cnc(C2=NC(C)(C(C)C)C(=O)N2)c(C(=O)O)c1 (stereo not given) | – | inactive |
| O=C(O)c1cc(Oc2ccc(C(F)(F)F)cc2Cl)ccc1[N+](=O)[O-] | – | inactive |
| C=C(C)[C@H]1Cc2c(ccc3c2O[C@@H]2COc4cc(OC)c(OC)cc4[C@@H]2C3=O)O1 | – | inactive |
